Test results taken from PubChem BioAssay AID1159580 (chemical genetic matrix, 2015).
Where “and” joins values, the source holds several entries; their conditions need not be identical. Equal entries are not always repeated. Out of some 5,500 compounds screened, about 2,000 (36%) were called active. Not shown: some 18% with an inconclusive outcome. Cut-off read from the data, not from the text of the source: active = normalized growth mostly below about 0.91 (no sharp cut-off); inconclusive = no clear call, values can overlap the other calls; inactive = mostly above about 0.92. The list shows a part of the results.

Assay: chemical genetic growth profiling, strain panel (AID 1159580);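 note: tested at 20 µM; growth read once vehicle control cultures reached saturation at 30 °C; 1 = growth at the plate median or of vehicle wells; lower values mean less growth of the strain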
Conditions: S. cerevisiae deletion strains, growth OD

Measured: normalized growth

CC(=O)NO
active: locus YBR021W, strain FUR4, stronger effect = lower value 0.604
0.748 (active) and 1 (inactive): locus YJL095W, strain BCK1, stronger effect = lower value
inactive: locus YAL013W, strain DEP1, stronger effect = lower value 0.955 | locus YAL021C, strain ccr4, stronger effect = lower value 0.968 | locus YAL026C, strain drs2, stronger effect = lower value 0.997 | locus YAL030W, strain snc1, stronger effect = lower value 0.99 | locus YBL061C, strain skt5, stronger effect = lower value 0.969 | locus YBR009C, strain hhf1, stronger effect = lower value 0.942 | locus YBR023C, strain chs3, stronger effect = lower value 0.964 | locus YBR171W, strain sec66, stronger effect = lower value 0.963 | locus YBR229C, strain ROT2, stronger effect = lower value 1.01 | locus YBR231C, strain swc5, stronger effect = lower value 0.995 | locus YBR279W, strain paf1, stronger effect = lower value 0.973 | locus YCL011C, strain gbp2, stronger effect = lower value 0.949 | locus YCL016C, strain dcc1, stronger effect = lower value 0.937 | locus YCL029C, strain bik1, stronger effect = lower value 0.999 | locus YCL061C, strain MRC1, stronger effect = lower value 0.968 | locus YCL069W, strain vba3, stronger effect = lower value 0.974 | locus YCR088W, strain abp1, stronger effect = lower value 0.979 | locus YDL005C, strain med2, stronger effect = lower value 0.982 | locus YDL035C, strain GPR1, stronger effect = lower value 0.973 | locus YDL040C, strain nat1, stronger effect = lower value 0.979 | locus YDL074C, strain BRE1, stronger effect = lower value 0.977 | locus YDL101C, strain DUN1, stronger effect = lower value 1.02 | locus YDL185W, strain tfp1, stronger effect = lower value 0.992 | locus YDL192W, strain arf1, stronger effect = lower value 0.989 | locus YDR001C, strain nth1, stronger effect = lower value 0.982 | locus YDR069C, strain doa4, stronger effect = lower value 1.01 | locus YDR101C, strain arx1, stronger effect = lower value 1 | locus YDR137W, strain rgp1, stronger effect = lower value 0.948 | locus YDR150W, strain NUM1, stronger effect = lower value 0.991 | locus YDR159W, strain sac3, stronger effect = lower value 1 | locus YDR162C, strain NBP2, stronger effect = lower value 0.997 | locus YDR195W, strain ref2 0.984 | locus YDR297W, strain sur2, stronger effect = lower value 0.977 | locus YDR318W, strain mcm21, stronger effect = lower value 0.998 | locus YDR334W, strain swr1, stronger effect = lower value 0.976 | locus YDR335W, strain msn5, stronger effect = lower value 0.983 | locus YDR388W, stronger effect = lower value 0.984 | locus YDR392W, strain spt3, stronger effect = lower value 0.744 | locus YDR502C, strain sam2, stronger effect = lower value 0.973 | locus YEL003W, strain gim4, stronger effect = lower value 1 | locus YEL037C, strain rad23, stronger effect = lower value 0.977 | locus YEL061C, strain CIN8 (second series), stronger effect = lower value 0.985 | locus YEL061C, strain CIN8, stronger effect = lower value 1.01 | locus YER015W, strain faa2, stronger effect = lower value 0.975 | locus YER016W, strain bim1, stronger effect = lower value 0.996 | locus YER110C, stronger effect = lower value 0.987 | locus YER111C, strain swi4, stronger effect = lower value 0.965 | locus YER155C, strain BEM2 (second series), stronger effect = lower value 0.996 | locus YER155C, strain BEM2, stronger effect = lower value 1.03 | locus YER167W, strain BCK2, stronger effect = lower value 1.02 | locus YFR010W, strain ubp6, stronger effect = lower value 0.974 | locus YGL078C, strain dbp3, stronger effect = lower value 0.997 | locus YGL086W, strain mad1, stronger effect = lower value 0.991 | locus YGL167C, strain pmr1, stronger effect = lower value 0.978 | locus YGL173C, strain kem1, stronger effect = lower value 0.984 | locus YGL227W, strain vid30, stronger effect = lower value 0.974 | locus YGL240W, strain doc1, stronger effect = lower value 0.963 | locus YGL248W, strain PDE1, stronger effect = lower value 0.97 | locus YGL253W, strain hxk2, stronger effect = lower value 0.965 | locus YGR135W, strain pre9, stronger effect = lower value 0.907 | locus YGR252W, strain gcn5, stronger effect = lower value 0.797 | locus YHR013C, strain ard1, stronger effect = lower value 0.888 | locus YHR027C, strain rpn1, stronger effect = lower value 0.999 | locus YHR030C, strain SLT2, stronger effect = lower value 0.94 and 0.998 | locus YHR079C, strain IRE1 (second series), stronger effect = lower value 0.997 | locus YHR079C, strain IRE1, stronger effect = lower value 0.975 | locus YHR094C, strain hxt1, stronger effect = lower value 0.997 | locus YHR129C, strain ARP1, stronger effect = lower value 1 | locus YHR142W, strain chs7, stronger effect = lower value 0.915 | locus YHR200W, strain rpn10, stronger effect = lower value 0.991 | locus YIL066C, strain RNR3, stronger effect = lower value 0.979 | locus YIL073C, strain SPO22, stronger effect = lower value 0.898 | locus YIL125W, strain kgd1, stronger effect = lower value 0.99 | locus YIR030C, strain dcg1, stronger effect = lower value 1 | locus YJL092W, strain hpr5, stronger effect = lower value 0.974 | locus YJL095W, strain BCK1 (second series), stronger effect = lower value 0.98 | locus YJL115W, strain asf1, stronger effect = lower value 0.954 | locus YJL129C, strain trk1, stronger effect = lower value 0.962 | locus YJL134W, strain LCB3, stronger effect = lower value 1.01 | locus YJL154C, strain vps35, stronger effect = lower value 0.983 | locus YJL164C, strain tpk1, stronger effect = lower value 0.966 | locus YJL166W, strain qcr8, stronger effect = lower value 0.931 | locus YJL168C, strain set2, stronger effect = lower value 0.993 | locus YJL187C, strain SWE1 (second series), stronger effect = lower value 0.954
